These results are taken from publication PMC4336329 (PLoS ONE, 2015).

Among all 310,000 compounds or so, about 14,000 (4.5%) showed an effect of 50% or more. Effects have a minus sign here. Only a selection was taken, and strong results are over-represented in it overall.
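Further: peak tail current of the secondary pulse compared with the same well before compound.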

The target in the experiment is human ether-à-go-go-related gene (hERG) potassium channel (human, UniProt Q12809). Kind of experiment: primary screen, population patch clamp on CHO cells stably expressing hERG; higher = less effect of the substance.
Chain of human ether-à-go-go-related gene (hERG) potassium channel (Q12809 whole entry, looked up): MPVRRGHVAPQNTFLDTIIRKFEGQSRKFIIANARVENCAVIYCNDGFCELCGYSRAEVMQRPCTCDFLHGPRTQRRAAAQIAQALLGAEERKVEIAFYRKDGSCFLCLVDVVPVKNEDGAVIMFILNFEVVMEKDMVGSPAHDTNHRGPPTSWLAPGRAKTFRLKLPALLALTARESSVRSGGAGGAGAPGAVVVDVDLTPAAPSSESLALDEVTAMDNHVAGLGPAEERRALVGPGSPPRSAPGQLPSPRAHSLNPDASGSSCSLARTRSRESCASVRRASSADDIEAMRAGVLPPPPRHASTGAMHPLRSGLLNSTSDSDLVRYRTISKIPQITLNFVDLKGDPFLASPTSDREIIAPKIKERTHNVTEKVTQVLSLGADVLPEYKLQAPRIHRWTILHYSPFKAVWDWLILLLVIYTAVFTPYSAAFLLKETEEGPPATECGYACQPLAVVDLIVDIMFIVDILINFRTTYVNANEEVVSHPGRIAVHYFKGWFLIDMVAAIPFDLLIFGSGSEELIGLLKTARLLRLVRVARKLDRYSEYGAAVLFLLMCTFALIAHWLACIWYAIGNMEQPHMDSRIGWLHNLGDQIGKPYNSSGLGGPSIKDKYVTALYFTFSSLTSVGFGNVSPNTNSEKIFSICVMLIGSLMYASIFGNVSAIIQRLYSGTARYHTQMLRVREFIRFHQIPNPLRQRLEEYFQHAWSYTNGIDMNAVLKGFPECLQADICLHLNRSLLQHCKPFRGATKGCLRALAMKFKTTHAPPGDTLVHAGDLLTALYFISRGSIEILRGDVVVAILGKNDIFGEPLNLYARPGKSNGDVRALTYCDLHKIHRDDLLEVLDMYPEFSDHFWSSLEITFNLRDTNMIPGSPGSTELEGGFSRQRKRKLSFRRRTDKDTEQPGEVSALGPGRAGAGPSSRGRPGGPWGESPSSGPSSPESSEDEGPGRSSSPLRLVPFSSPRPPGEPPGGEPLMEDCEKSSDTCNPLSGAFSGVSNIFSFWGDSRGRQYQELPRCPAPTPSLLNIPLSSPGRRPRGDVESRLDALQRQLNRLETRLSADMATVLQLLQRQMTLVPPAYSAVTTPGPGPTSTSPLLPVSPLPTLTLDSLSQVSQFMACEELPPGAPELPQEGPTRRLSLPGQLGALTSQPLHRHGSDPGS
On to `Cn1c(=O)n(Cc2ccccc2)c(=O)c2c1nc1n2CCCN1CCc1ccccc1`, for which the “hERG current change (%, negative = inhibition) at 10uM” value is on record as -26%.
The same measure for `CC(C)n1cc(CN2CCC(n3nccc3NC(=O)C3CCCC3)CC2)cn1`: -1.92%; for `COc1ccc2cc(C(=O)C3CCCN(C(=O)CCc4ccccn4)C3)ccc2c1` (stereo not drawn): -45.2%.
The same measure for `O=C(NCC(=O)N1CCN(S(=O)(=O)/C=C/c2ccccc2)CC1)c1ccc(Cl)cc1`: -23.1%; for `COc1cccc(C2(C)NC(=O)N(CC(=O)c3cc(C)n(C4CC4)c3C)C2=O)c1` (stereo not drawn): -35.8%; for `CCS(=O)(=O)c1nc(S(=O)(=O)c2ccc(Cl)cc2)c(N2CCCC2)s1`: 10.5%.
Under `O=[N+]([O-])c1cccc(CN2CCCCCC2)c1` stands 5.75%; under `COc1ccc(NC(=O)CN2CCN(S(=O)(=O)c3ccc(Br)cc3)CC2)c(OC)c1`, 19.8%; under `O=C(NCCc1cccc(C(F)(F)F)c1)C1CCC(=O)N(CCc2cccc(F)c2)C1` (stereo not drawn), -56.8%.
Consider `COc1ccc(-c2csc(N3CCN(c4cc5c(cc4Cl)nc(-c4ccncc4)n5CCOCCO)CC3)n2)cc1`, for which the “hERG current change (%, negative = inhibition) at 10uM” value is listed as 12.6%.
The same measure for `Cc1c(C(=O)N2CCCCC2)c(S(=O)(=O)Nc2cccc(Br)c2)c(C)n1C`: -4.02%.
The same measure for `Cc1c(NC(=O)C(c2ccccc2)c2ccccc2)cccc1C(=O)O`: 16%; for `Cc1nnc(NC(=O)CSc2ccc(-c3ccccn3)nn2)s1`: 12.1%; for `O=S(=O)(Nc1ccccn1)c1ccc(Cl)c2ccccc12`: 19.5%.
With `COc1ccc(-c2nc3ccccc3c(=O)n2N)cc1`, the “hERG current change (%, negative = inhibition) at 10uM” value was -13.7%.
The same measure for `CCOc1ccc(CN2CCN(CC(O)Cn3c4ccccc4c4ccccc43)CC2)cc1` (stereo not drawn): -70.9%.
Under `O=C(NCCN1CCOCC1)[C@H](Cc1ccccc1)N1C(=O)c2ccccc2C1=O` stands -2.06%; under `O=C(CCc1nnc2ccc(N3CCCC3)nn12)Nc1cc(F)ccc1F`, -50.4%; under `CCN(C(=O)[C@@H]1CCCN1C(=O)c1cccs1)c1nc2cc(Cl)ccc2s1`, -36%.
The same measure for `CN(C)CCN(C(=O)c1ccc(S(=O)(=O)N(C)CC2CCCO2)cc1)c1nc2cc3c(cc2s1)OCO3.Cl` (stereo not drawn): -43.2%; for `O=C1c2ccccc2C(=O)c2c1cccc2N1CCN(Cc2ccccc2)CC1`: -56.9%.
Turning to `COc1cccc(N2CCN(CC(=O)Nc3ccccc3C(=O)NCc3ccccc3)CC2)c1`, the “hERG current change (%, negative = inhibition) at 10uM” value is -60.9%.
`CNS(=O)(=O)c1cc(OC)ccc1OC`: the “hERG current change (%, negative = inhibition) at 10uM” value is 13.2%.
Under `O=C(/C(=N\Nc1ccc(Br)cc1)Sc1nnnn1-c1ccccc1)c1ccccc1` stands 13.8%; under `CCC(C)c1ccc(NC(=S)NC2CCN(Cc3ccccc3)CC2)cc1` (stereo not drawn), -61.8%; under `CSCCCN1CCCC(CO)(Cc2ccc(F)cc2)C1` (stereo not drawn), -30.1%.
For the molecule `CC(=O)c1cccc(NC(=O)C(C)N2CCc3ccccc3C2)c1` (stereo not drawn), the “hERG current change (%, negative = inhibition) at 10uM” value is 4.43%.
Under `CC(=O)Nc1ccn(-c2ccccc2)n1` stands 8.89%.
For the molecule `CSc1ccc(C2Nc3ccccc3-c3cc(C)nn32)cc1` (stereo not drawn), the “hERG current change (%, negative = inhibition) at 10uM” value is -3.75%.
Under `CC(C)Cc1ccc(CN2CCCC(NC(=O)c3cnc4ccccn4c3=O)C2)cc1` (stereo not drawn) stands -71.8%.
The same measure for `CCC(=O)N1CCN(c2ccc(NC(=S)NC(=O)COc3ccccc3)cc2)CC1`: -21.6%; for `CC(=O)N1CCN(c2ccc(NC(=O)c3ccc(OCc4ccccc4)cc3)cc2)CC1`: 16.7%; for `CCOc1ccccc1N1CCN(Cc2c(C)n(C)n(-c3ccccc3)c2=O)CC1`: -20.5%.
Take `CCn1cc(C(=O)N2CCc3ccccc32)c(=O)c2cc(S(=O)(=O)N3CCCCCC3)ccc21`: the “hERG current change (%, negative = inhibition) at 10uM” value is -67.1%.
The same measure for `O=C(Nc1nc2ccccc2s1)c1ccc(N2CCCCC2)c([N+](=O)[O-])c1`: 6.67%.
The same measure for `Cc1cccc(S(=O)(=O)N2CCN(Cc3ccc4c(c3)OCO4)CC2)c1`: -35.2%; for `COc1cc2c(cc1OC)CN(c1ccc(F)cc1[N+](=O)[O-])CC2`: -27.9%; for `CC(=O)Nc1ccc(S(=O)(=O)N(C)c2ccccc2)cc1`: 0.318%.
With `Cc1ccc(S(=O)(=O)CC(=O)Nc2nc(-c3ccccc3)cs2)cc1`, the “hERG current change (%, negative = inhibition) at 10uM” value is -38%.
Under `CN(C)CCNc1cnn(-c2ccccc2)c(=O)c1Cl` stands 14.2%; under `Cc1cc(NC(=O)C23CCC(C)(C(=O)O2)C3(C)C)no1` (stereo not drawn), 12%.
Under `COc1ccc(N2CCN(C(=O)CSc3nnnn3C3CC3)CC2)cc1` stands -13.6%; under `Nc1cc(=O)[nH]c(SCC(=O)NCC2CCCO2)n1` (stereo not drawn), 1.45%.
The same measure for `O=C(c1ccc(S(=O)(=O)N2CCOCC2)cc1)N(Cc1ccco1)Cc1cccs1`: -44.5%; for `COC(=O)c1ccc(N2CCN(C)CC2)c(NC(=O)COc2ccc(OC)cc2)c1`: -53.5%.
With `CC1CCc2cc(F)cc3c(O)c(C(=O)NCC4CCCO4)c(=O)n1c23` (stereo not drawn), the “hERG current change (%, negative = inhibition) at 10uM” value worked out at -13.4%.
Under `COc1ccc(-c2cc(=[NH+]c3ccccc3)c3cc(C)ccc3o2)cc1.[O-][Cl+3]([O-])([O-])[O-]` stands 24.8%; under `COc1ccc(OC)c(Nc2c3ccccc3nc3ccccc23)c1`, -11%; under `O=C(CS)Nc1ccc2ccccc2c1`, 20.8%.
The same measure for `CC(CN1C(C)CCCC1C)OC(=O)c1ccccc1Cl` (stereo not drawn): -26.8%; for `COc1ccc(C(C)(C)C)cc1NC(=O)c1cc(S(=O)(=O)N(C)C)ccc1N1CCCC1`: -60%.
The same measure for `CCOC(=O)N1CCN(C(=O)c2ccc(OC)cc2)CC1`: 19.8%.
Take `CCCCC(=O)Nc1nnc(SCC(=O)NCC2CCCO2)s1` (stereo not drawn): the “hERG current change (%, negative = inhibition) at 10uM” value was -24.8%.
The same measure for `CC1Cc2nc(SCC(=O)Nc3nc4ccccc4s3)n(C)c(=O)c2S1` (stereo not drawn): -20.1%; for `COc1cc(Nc2c3ccccc3nc3ccccc23)cc(OC)c1OC`: -63.9%.
Turning to `COC(=O)c1[nH]c2c(c1C)C(=O)CC(c1ccc(OC)c(OC)c1)C2` (stereo not drawn), the “hERG current change (%, negative = inhibition) at 10uM” value was -0.262%.
Under `CCOC(=O)c1c(-c2ccccc2)oc2ccc(O)c(CN3CCCC3)c12` stands -64.3%.
Under `Cc1ccc2nc3c(cc(C(=O)NCCCn4ccnc4)n3C)c(=O)n2c1` stands -34.1%.
Under `O=S(=O)(Nc1cccnc1)c1cc(Cl)ccc1Cl` stands 9.51%; under `CC(=O)N1CCN(S(=O)(=O)c2cccc(C(=O)NCCc3ccc(Cl)cc3)c2)CC1`, -12.1%.
As for `Cc1cccc(-c2nnc(SCc3ccc(C#N)cc3)n2Cc2ccco2)c1`, the “hERG current change (%, negative = inhibition) at 10uM” value is -89%.
The same measure for `COC(=O)C1CN(C(=O)C(C)Oc2ccccc2F)c2ccccc2O1` (stereo not drawn): 15.6%; for `CN1CCN(c2ccc(NC(=O)c3cccc(OCc4ccccc4)c3)cc2)CC1`: -8.95%; for `COCCNC(=O)c1cc2c(s1)-c1ccc(Cl)cc1SC2`: -5%.
Under `CC(=O)N(Cc1ccco1)Cc1cc2cccc(C)c2n2nnnc12` stands -3.36%; under `O=[N+]([O-])c1ccc(-n2ccnc2)cc1`, 7.95%; under `CCN(C(=O)COC(=O)c1ccc(C)c(S(=O)(=O)N2CCOCC2)c1)C1CCS(=O)(=O)C1` (stereo not drawn), 1.32%.
The same measure for `CC(=O)N1CCN(c2ccc(C(N)=O)cc2[N+](=O)[O-])CC1`: 8.73%; for `CCOC(=O)C1(Cc2ccccc2)CCN(Cc2ccc3cc(NC(C)=O)ccc3n2)CC1`: -68.7%.
For `O=C(Nc1ccc(Br)cc1)/C(=C/c1cccc([N+](=O)[O-])c1)NC(=O)C1CCCCC1`, the “hERG current change (%, negative = inhibition) at 10uM” value was determined as -16%.
The same measure for `Cc1onc(-c2c(Cl)cccc2Cl)c1C(=O)NCCCN1CCOCC1`: 3.09%.
Take `CC(C)Oc1cccc(C(=O)Nc2ccc(NC(=O)c3ccco3)cc2)c1`: the “hERG current change (%, negative = inhibition) at 10uM” value is given as 6.06%.
The same measure for `CCC(=O)N(CCc1ccc(OC)c(OC)c1)Cc1cc2ccc(C)cc2n2nnnc12`: -76.8%; for `CCOC(=O)C1(CCCc2ccccc2)CCN(S(=O)(=O)N(C)C)CC1`: -4.73%.
On to `Cc1c(C(=O)NCc2ccccc2CN2CCCC2)oc2ccc(F)cc12`, for which the “hERG current change (%, negative = inhibition) at 10uM” value is listed as -74%.
The same measure for `COc1ccc(OCc2cccc(C(=O)N3CCCC3)c2)cc1`: -3.08%; for `Cc1nc(NCc2cccnc2)c2c3c(sc2n1)CC(C)CC3` (stereo not drawn): -25.1%.
The same measure for `CCOC(=O)C1CCN(C(=O)C(C)c2ccc([N+](=O)[O-])cc2)CC1` (stereo not drawn): -21.4%.
The same measure for `Fc1ccc(OCCCCCCN2CCCC2)cc1`: -9.37%.
As for `CC(C)c1cc(C(=O)N2CCCC(N3CCN(c4ccc(F)cc4)CC3)C2)no1` (stereo not drawn), the “hERG current change (%, negative = inhibition) at 10uM” value is -72.1%.
Under `COc1ccc(CCC(=O)NCC(c2ccco2)N2CCc3ccccc32)cc1` (stereo not drawn) stands -44.2%; under `CCOC(=O)C1CCCN(C(=O)Cn2cnc3c2c(=O)n(C)c(=O)n3C)C1` (stereo not drawn), 20.3%; under `CCCCn1c(-c2ccco2)n[nH]c1=S`, 16.9%.
Under `O=C(Nc1ccc(N2CCN(C(=O)c3ccccc3)CC2)c(Cl)c1)c1cccnc1` stands -31.2%; under `O=C1c2ccccc2NC(c2c(Cl)cccc2Cl)N1Cc1ccccc1` (stereo not drawn), 7.98%; under `O=C(c1ccc(N2CCN(C(=O)c3cccc(F)c3)CC2)cc1)c1cccc(F)c1`, -12.5%.
The same measure for `CC1CC(C)CN(C(=S)Nc2ccc(SC(F)F)cc2)C1` (stereo not drawn): -51.8%; for `Cn1cc(CNCCCn2ncc3ccccc32)c(-c2ccccc2F)n1`: -36.3%; for `COc1cc(C(=O)ON=C2C(C)=CC(=O)C=C2C)cc(OC)c1OC`: -11.9%.
With `N#CC1=C(Nc2ccccc2)SC=C(c2ccc(F)cc2)N=C1N1CCOCC1`, the “hERG current change (%, negative = inhibition) at 10uM” value is -10.8%.
